Reference: PubChem BioAssay AID1159580 (chemical genetic matrix, 2015)
About 2,000 (36%) of roughly 5,500 compounds were called active. About 18% were inconclusive and are not listed. This is one part of the list. Values without a mark were called inactive. No stated cut-off is given here; in the data, active means normalized growth mostly below about 0.91 (no sharp cut-off); inconclusive means no clear call, values can overlap the other calls; inactive means mostly above about 0.92.

Assay: chemical genetic growth profiling, strain panel (AID 1159580);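 further: tested at 20 µM; growth read once vehicle control cultures reached saturation at 30 °C; 1 = growth at the plate median or of vehicle wells; lower values mean less growth of the strain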
Conditions: growth OD

COc1ccc2c(c1)OC[C@@H](Cc1ccc(OC)c(OC)c1)[C@H]2O
normalized growth (S. cerevisiae deletion strains, locus YJR066W, strain TOR1, active compounds read low): 0.913
normalized growth (S. cerevisiae deletion strains, locus YKL009W, strain mrt4, active compounds read low): 0.954
normalized growth (S. cerevisiae deletion strains, locus YKL068W, active compounds read low): 0.973
normalized growth (S. cerevisiae deletion strains, locus YKL085W, strain MDH1 (second series), active compounds read low): 0.976
normalized growth (S. cerevisiae deletion strains, locus YKL085W, strain MDH1, active compounds read low): 0.976
normalized growth (S. cerevisiae deletion strains, locus YKL160W, strain elf1, active compounds read low): 1.01
normalized growth (S. cerevisiae deletion strains, locus YKL190W, strain CNB1, active compounds read low): 0.997
normalized growth (S. cerevisiae deletion strains, locus YKR001C, strain vps1, active compounds read low): 0.84 (active)
normalized growth (S. cerevisiae deletion strains, locus YKR026C, strain gcn3, active compounds read low): 1
normalized growth (S. cerevisiae deletion strains, locus YKR091W, strain srl3, active compounds read low): 1
normalized growth (S. cerevisiae deletion strains, locus YLL001W, strain dnm1, active compounds read low): 0.979
normalized growth (S. cerevisiae deletion strains, locus YLL026W, active compounds read low): 0.996
normalized growth (S. cerevisiae deletion strains, locus YLL041C, strain sdh2, active compounds read low): 1
normalized growth (S. cerevisiae deletion strains, locus YLR027C, strain aat2, active compounds read low): 1.01
normalized growth (S. cerevisiae deletion strains, locus YLR039C, strain RIC1, active compounds read low): 0.675 (active)
normalized growth (S. cerevisiae deletion strains, locus YLR058C, strain SHM2, active compounds read low): 1
normalized growth (S. cerevisiae deletion strains, locus YLR102C, strain apc9, active compounds read low): 0.981
normalized growth (S. cerevisiae deletion strains, locus YLR113W, strain HOG1, active compounds read low): 0.871
normalized growth (S. cerevisiae deletion strains, locus YLR221C, strain rsa3, active compounds read low): 1.01
normalized growth (S. cerevisiae deletion strains, locus YLR258W, strain gsy2, active compounds read low): 0.994
normalized growth (S. cerevisiae deletion strains, locus YLR262C, strain YPT6 (second series), active compounds read low): 0.755 (active)
normalized growth (S. cerevisiae deletion strains, locus YLR262C, strain YPT6, active compounds read low): 0.641
normalized growth (S. cerevisiae deletion strains, locus YLR268W, strain sec22, active compounds read low): 0.997
normalized growth (S. cerevisiae deletion strains, locus YLR320W, strain mms22, active compounds read low): 1.01
normalized growth (S. cerevisiae deletion strains, locus YLR330W, strain CHS5, active compounds read low): 0.984
normalized growth (S. cerevisiae deletion strains, locus YLR342W, strain FKS1 (second series), active compounds read low): 1.02
normalized growth (S. cerevisiae deletion strains, locus YLR342W, strain FKS1, active compounds read low): 1
normalized growth (S. cerevisiae deletion strains, locus YLR357W, strain rsc2, active compounds read low): 1.01
normalized growth (S. cerevisiae deletion strains, locus YLR370C, strain arc18, active compounds read low): 1
normalized growth (S. cerevisiae deletion strains, locus YLR371W, strain rom2, active compounds read low): 0.96
normalized growth (S. cerevisiae deletion strains, locus YLR384C, strain iki3, active compounds read low): 1.01
normalized growth (S. cerevisiae deletion strains, locus YLR418C, strain cdc73, active compounds read low): 1.04
normalized growth (S. cerevisiae deletion strains, locus YML016C, strain PPZ1, active compounds read low): 1
normalized growth (S. cerevisiae deletion strains, locus YML032C, strain rad52, active compounds read low): 0.975
normalized growth (S. cerevisiae deletion strains, locus YML120C, strain ndi1, active compounds read low): 1
normalized growth (S. cerevisiae deletion strains, locus YML124C, strain tub3, active compounds read low): 0.976
normalized growth (S. cerevisiae deletion strains, locus YMR058W, strain fet3, active compounds read low): 1.02
normalized growth (S. cerevisiae deletion strains, locus YMR078C, strain ctf18, active compounds read low): 0.977
normalized growth (S. cerevisiae deletion strains, locus YMR125W, strain sto1, active compounds read low): 1.01
normalized growth (S. cerevisiae deletion strains, locus YMR129W, active compounds read low): 1.01
normalized growth (S. cerevisiae deletion strains, locus YMR205C, strain PFK2, active compounds read low): 0.966
normalized growth (S. cerevisiae deletion strains, locus YMR223W, strain ubp8, active compounds read low): 0.976
normalized growth (S. cerevisiae deletion strains, locus YMR231W, strain pep5, active compounds read low): 0.981
normalized growth (S. cerevisiae deletion strains, locus YMR307W, strain GAS1, active compounds read low): 1.11
normalized growth (S. cerevisiae deletion strains, locus YNL067W, strain RPL9B, active compounds read low): 1.02
normalized growth (S. cerevisiae deletion strains, locus YNL071W, strain lat1, active compounds read low): 1
normalized growth (S. cerevisiae deletion strains, locus YNL153C, strain GIM3, active compounds read low): 1.03
normalized growth (S. cerevisiae deletion strains, locus YNL183C, strain NPR1, active compounds read low): 0.867
normalized growth (S. cerevisiae deletion strains, locus YNL209W, strain ssb2, active compounds read low): 1.02
normalized growth (S. cerevisiae deletion strains, locus YNL233W, strain BNI4, active compounds read low): 1.02
normalized growth (S. cerevisiae deletion strains, locus YNL248C, strain rpa49, active compounds read low): 1.01
normalized growth (S. cerevisiae deletion strains, locus YNL250W, strain rad50, active compounds read low): 0.962
normalized growth (S. cerevisiae deletion strains, locus YNL271C, strain bni1, active compounds read low): 0.977
normalized growth (S. cerevisiae deletion strains, locus YNL298W, strain CLA4, active compounds read low): 0.991
normalized growth (S. cerevisiae deletion strains, locus YNL307C, strain MCK1, active compounds read low): 0.971
normalized growth (S. cerevisiae deletion strains, locus YNL322C, strain KRE1 (second series), active compounds read low): 0.973
normalized growth (S. cerevisiae deletion strains, locus YNR049C, strain mso1, active compounds read low): 1.01
normalized growth (S. cerevisiae deletion strains, locus YNR052C, strain pop2, active compounds read low): 0.978
normalized growth (S. cerevisiae deletion strains, locus YOL012C, strain htz1): 1.24
normalized growth (S. cerevisiae deletion strains, locus YOL147C, strain pex11, active compounds read low): 0.983
normalized growth (S. cerevisiae deletion strains, locus YOR001W, strain rrp6, active compounds read low): 1.03
normalized growth (S. cerevisiae deletion strains, locus YOR061W, strain CKA2, active compounds read low): 0.999
normalized growth (S. cerevisiae deletion strains, locus YOR069W, strain VPS5, active compounds read low): 0.995
normalized growth (S. cerevisiae deletion strains, locus YOR070C, strain gyp1, active compounds read low): 1
normalized growth (S. cerevisiae deletion strains, locus YOR080W, strain dia2, active compounds read low): 1.01
normalized growth (S. cerevisiae deletion strains, locus YOR083W, strain WHI5, active compounds read low): 0.997
normalized growth (S. cerevisiae deletion strains, locus YOR106W, strain vam3, active compounds read low): 0.99
normalized growth (S. cerevisiae deletion strains, locus YOR136W, strain idh2, active compounds read low): 0.986
normalized growth (S. cerevisiae deletion strains, locus YOR144C, strain elg1, active compounds read low): 0.995
normalized growth (S. cerevisiae deletion strains, locus YOR184W, strain ser1, active compounds read low): 0.964
normalized growth (S. cerevisiae deletion strains, locus YOR231W, strain MKK1, active compounds read low): 0.93
normalized growth (S. cerevisiae deletion strains, locus YOR265W, strain rbl2, active compounds read low): 1.01
normalized growth (S. cerevisiae deletion strains, locus YOR270C, strain vph1, active compounds read low): 1.01
normalized growth (S. cerevisiae deletion strains, locus YOR290C, strain snf2, active compounds read low): 0.987
normalized growth (S. cerevisiae deletion strains, locus YOR316C, strain cot1, active compounds read low): 0.969
normalized growth (S. cerevisiae deletion strains, locus YPL051W, strain arl3, active compounds read low): 0.997
normalized growth (S. cerevisiae deletion strains, locus YPL078C, strain atp4, active compounds read low): 1.02
normalized growth (S. cerevisiae deletion strains, locus YPL106C, strain sse1, active compounds read low): 1.03
normalized growth (S. cerevisiae deletion strains, locus YPL240C, strain hsp82, active compounds read low): 1.01
normalized growth (S. cerevisiae deletion strains, locus YPL241C, strain CIN2, active compounds read low): 1
normalized growth (S. cerevisiae deletion strains, locus YPL256C, strain CLN2, active compounds read low): 0.907
normalized growth (S. cerevisiae deletion strains, locus YPR119W, strain clb2, active compounds read low): 0.974
normalized growth (S. cerevisiae deletion strains, locus YPR141C, strain kar3, active compounds read low): 0.979
normalized growth (S. cerevisiae deletion strains, locus YPR163C, strain tif3, active compounds read low): 0.974
normalized growth (S. cerevisiae deletion strains, locus YPR167C, strain met16, active compounds read low): 0.959
normalized growth (S. cerevisiae deletion strains, strain wtn01, active compounds read low): 0.97
normalized growth (S. cerevisiae strains, strain wild type, active compounds read low): 0.995
